# Experimental data reported in PubChem BioAssay AID686979 (National Center for Advancing Translational Sciences (NCATS), 2013).
# Among all 420,000 compounds or so, about 50,000 (12%) were called active. Where a call stands in place of a potency, no number is given. Roughly 26% stayed inconclusive and do not appear here. The sample holds actives, similar compounds and a random draw of the others, so the mix is not that of the screen. Calls come from the whole dose curve; as a rule, active = well fitted inhibition curve with a large enough effect; inconclusive = small, poorly fitted or top-dose-only effect; inactive = flat fitted curve, though single readings scatter.
# Assay: qHTS for Inhibitors of human tyrosyl-DNA phosphodiesterase 1 (TDP1): qHTS in cells in presence of CPT; note: nearly all actives have a fitted effect of over 55% in size
# Details: chicken DT40 Tdp1-/-;hTDP1 cells + 20 nM CPT, ATP luminescence, 48 h; series mostly up to 46.2 µM
# Summary of the method: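 Chicken DT40 Tdp1-/- cells complemented with human TDP1, 400 cells/well, exposed to compounds plus 20 nM camptothecin for at least 48 h at 37 C; viability read as ATP content by CellTiter-Glo luminescence.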
# Potency is the fitted concentration of half-maximal effect.
row,Structure (SMILES),Potency
1,COc1ccc(CNCCCNCc2ccc(OC)c(OC)c2)cc1OC,inactive
2,CCOc1ccc2nc(N(CCN(C)C)C(=O)c3ccc4ccccc4c3)sc2c1,inactive
3,CC(C)c1ccc(Cc2nnc(NCCCO)[nH]c2=O)cc1,inactive
4,O=C(NC(=S)NC1CCS(=O)(=O)C1)c1cccc([N+](=O)[O-])c1 (stereo unspecified),inactive
5,C#CCOCCOCCOCCNc1nc(N2CCN(C(=O)[C@H](CCCCN)n3cc(CCC(=O)O)nn3)CC2)nc(N2CCN(C(=O)[C@H](CCCCN)n3cc(CC(C)O)nn3)CC2)n1 (stereo partly specified),inactive
6,Cc1cccc(N2CC(C)Cn3c2nc2c3c(=O)n(CC(=O)OCc3ccccc3)c(=O)n2C)c1 (stereo unspecified),23.1 µM (active)
7,Cc1nc2cc(NCc3cccs3)ccc2n1C,inactive
8,COc1ccc2c(c1)C(=C(C#N)C#N)C(=O)N2CCc1ccccc1,3.66 µM (active)
9,Cc1ccc(Cn2c(=O)n(Cc3nc(-c4ccccc4)no3)c(=O)c3cc4c(cc32)OCO4)cc1,inactive
10,CC(=O)c1nn(-c2ccccc2)c(=Nc2ccccc2)cc1C,inactive
11,CCCNC(=O)c1cc(C2CCCCN2S(=O)(=O)c2cn(C)cn2)on1 (stereo unspecified),inactive
12,NC(CSC(c1ccccc1)(c1ccccc1)c1ccc(-c2ccccc2)cc1)C(=O)O (stereo unspecified),inactive
13,CCOC(=O)N1CCC(NC(=O)CCc2ccccc2)CC1,inactive
14,O=C(COC(=O)c1ccc([N+](=O)[O-])o1)NC12CC3CC(CC(C3)C1)C2,inactive
15,CCn1cc(CN2CCC(C(=O)Nc3cccc(-c4cccc(Cl)c4)c3)CC2)cn1,16.4 µM (active)
16,COc1cc(OC)c(C(=O)NNC(=O)c2ccc(NS(=O)(=O)c3cccs3)cc2)cc1OC,inactive
17,NS(=O)(=O)c1cccc(NC(=O)CC23CC4CC(CC(Br)(C4)C2)C3)c1,inactive
18,COc1cc(/C=C/c2ccc(/C=C/c3cc(OC)c(OC)c(OC)c3)cc2)cc(OC)c1OC,inactive
19,COc1ccc2nc(N3CCN(C(=O)c4ccc([N+](=O)[O-])o4)CC3)sc2c1,14.6 µM (active)
20,Cc1ccc(C(=O)O/N=C(\N)c2ccccn2)cc1Cl,inactive
21,CC(=O)Nc1ccc(NC(=O)c2ccc3c(c2)C(=O)N(c2ccccc2C)C3=O)cc1,inactive
22,Cc1ccc(S(=O)(=O)N2CCOCC2)cc1C(=O)OC1CCCCC1=O (stereo unspecified),inactive

row,Structure (SMILES),Potency
1,O=C(Nc1ccccc1Cl)/C(Cl)=C(\Cl)S(=O)c1ccccc1 (stereo unspecified),0.164 µM (active)
2,CC(C)NC(=O)Nc1ccc2c(c1)C(=O)N([C@H](C)CO)C[C@H](C)[C@@H](CN(C)Cc1ccc(C(F)(F)F)cc1)OCCCC[C@@H](C)O2,13 µM (active)
3,CC(C)Oc1ccc(S(=O)(=O)N2CCOCC2)cc1NC(=O)C1CCCC1,inactive
4,Cc1cc2oc(=O)cc(CN(C)Cc3ccccc3)c2cc1Cl,inactive
5,COc1ccc(CCC(=O)Nc2ccc(Cl)c(S(=O)(=O)N3CCOCC3)c2)cc1OC,23.1 µM (active)
6,CC1=NN(c2ccc(Cl)c(C(=O)O)c2)C(=O)/C1=C/c1ccc(-c2ccccc2[N+](=O)[O-])o1,inactive
7,CCOC(=O)COc1ccc([N+](=O)[O-])cc1,inactive
8,CCOc1ccccc1N(CC(=O)Nc1ccccc1C(=O)OC)S(C)(=O)=O,inactive
9,CCCCc1nn2c(=O)cc(COC(=O)c3cccc(NC(=O)COc4ccccc4)c3)nc2s1,inactive
10,CCOC(=O)N1CCc2c(sc3c2c(=O)n(Cc2ccccc2)c(=O)n3CC(=O)Nc2cccc(C)c2)C1,inactive
11,C[C@H](NS(=O)(=O)c1ccc(Cl)cc1)C(=O)OCC(=O)N1CCOCC1,inactive
12,Cc1ccc(Cn2c(C)c3cnn(CC(=O)NCc4ccccc4)c(=O)c3c2C)cc1,2.91 µM (active)
13,COc1ccc2[nH]c(C(=O)N/N=C/c3cc(OC)c(OC)c(OC)c3)cc2c1,inactive
14,COC(=O)C1=C(C)N(C)C(=S)NC1c1cc(OC)ccc1OC (stereo unspecified),inactive
15,CCOC(=O)N1CCC(NC(=O)c2cnn3ccccc23)CC1,inactive
16,CN(C)S(=O)(=O)c1ccc(N2CCCC2=O)c([N+](=O)[O-])c1,inactive
17,CCc1ccc(Nc2nn3c(=O)c4cc5c(cc4nc3s2)OCO5)cc1,inactive
18,CCN(CCCNC(=O)c1c(C)oc2ncn(CC(C)C)c(=O)c12)Cc1ccccc1,inactive
19,O=C1CCCCC1Sc1ccc(Cl)cc1[N+](=O)[O-] (stereo unspecified),inactive
20,Cc1nnc(SCC2=C(C(=O)O)N3C(=O)C(NC(=O)Cn4nc(C)c(Cl)c4C)C3SC2)s1 (stereo unspecified),inactive
21,Cn1cc(S(=O)(=O)Nc2ccc(Cl)cc2Cl)c(=O)n(C)c1=O,20.6 µM (active)
22,Cn1c(Cc2cccs2)nnc1SCC(=O)Nc1ccccc1,inactive

row,Structure (SMILES),Potency
1,CC(=O)C1C(c2ccc(Cl)cc2)NC(=O)NC1(O)C(F)(F)F (stereo unspecified),inactive
2,Cc1ccc2cccc(NC(=O)C(C)Oc3ccc(C)c(C)c3)c2n1 (stereo unspecified),20.6 µM (active)
3,CCCNC(=O)C1(C)CCCN(C(=O)c2cccc(OC(C)=O)c2C)C1 (stereo unspecified),inactive
4,CCCCCCCC[n+]1cccc(C(=O)N2c3c(nc(N)[nH]c3=O)NC(C)C2C)c1 (stereo unspecified),inactive
5,COc1ccc(CCNC(=O)CCCn2c(=O)c3ccccc3n(Cc3ccc(F)cc3Cl)c2=O)cc1OC,inactive
6,CN(Cc1ccc2nsnc2c1)Cc1nc(Cc2cccc(F)c2)no1,inactive
7,O=C(Cc1csc(Nc2nc(=S)[nH]c3ccccc23)n1)NCCCN1CCN(c2cccc(Cl)c2)CC1,16.4 µM (active)
8,NC1=CC(=O)C(=O)c2cccnc21,3.66 µM (active)
9,O=C(COc1cc2oc(=O)c3c(c2cc1Cl)CCC3)NCCCN1CCOCC1,inactive
10,COC(=O)c1cc(NC(=O)CC2C(=O)NCCN2C(=O)c2ccc(F)cc2)cc(C(=O)OC)c1 (stereo unspecified),inactive
11,Cc1nc(C(F)(F)F)ccc1C(=O)N1CCC1(C)C(=O)NS(=O)(=O)c1ccccc1 (stereo unspecified),inactive
12,Cc1ccc(CSc2nc(-c3ccccc3)c(C#N)c(=O)[nH]2)cc1,inactive
13,COc1ccc(NC(=O)CN2C(=O)CSc3ccc(S(=O)(=O)N4CCC(C)CC4)cc32)cc1,inactive
14,CC(Oc1cccc(Cl)c1)C(=O)NC1CC(C)(C)NC(C)(C)C1 (stereo unspecified),inactive
15,S=c1[nH]nc(COc2ccccc2)n1-c1ccccc1,inactive
16,COc1cc(NC(=O)CCn2nc(C)cc2C)cc(OC)c1OC,inactive
17,Cc1ccccc1OCC(=O)Nc1ccc(S(=O)(=O)N2CCOCC2)cc1,inactive
18,O=C1C(Cl)=C(Oc2ccccc2)C(=O)c2ccccc21,0.326 µM (active)
19,O=C1CSC(=S)N1c1ccc(Cl)c(Cl)c1,inactive
20,COc1ccc(-n2c(-c3ccc(OC)c(OC)c3)n[nH]c2=S)cc1,inactive
21,CCc1cc(=O)oc2c(C)c(OCC(=O)NCCN3CCOCC3)ccc12,23.1 µM (active)
22,COC(=O)c1ccccc1NC(=O)c1ccc(COc2ccccc2Cl)o1,inactive
